The text below walks through data of PubChem BioAssay (EPA / NIEHS).

“And” between values parts separate entries of the source, which are not always exact repeats. Equal entries are not always repeated. Inconclusive results are not listed. A structure can be active in one record and inactive in another. The source made the active and inactive calls. The calls were made as follows, unless noted: active = hit-call score of the fitted dose curve at least 0.9, where 1 is the maximum; inactive = score below 0.9.

Assay [1] in a line: IUF_NPC1b_proliferation_BrdU_72hr: Leibniz Research Institute for Environmental Medicine (IUF) 72-hour Neural Progenitor Cell Bromodeoxyuridine (BrdU) Proliferation Assay (NPC1b) (AID 2284207). In a few lines:
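hNPC spheres (primary, GW 16-19 fetal cortex), single sphere/well, EGF+FGF medium; 72 h compound, no renewal; BrdU pulse last 16 h; luminescent ELISA; activity vs DMSO baseline; growth-factor withdrawal as positive control.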

Assay [2] in a line: IUF_NPC1a_proliferation_area_72hr: Leibniz Research Institute for Environmental Medicine (IUF) 72-hour Neural Progenitor Cell Proliferation Area Assay (NPC1a) (AID 2284208). The procedure, abridged:
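Spheres of 0.3 mm are plated singly in growth-factor medium and exposed from day 0. After three days at 37C and 5% CO2, sphere area is measured by phase contrast imaging, with activity referenced to DMSO.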

Assay [3] is described as follows: IUF_NPC1_viability_72hr: Viability Assessment at 72 hours in the Leibniz Research Institute for Environmental Medicine (IUF) Neural Progenitor Cell Proliferation Assay (NPC1) (AID 2284209). The procedure, abridged:
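Each well receives one 0.3 mm progenitor sphere from fetal brain cortex; test chemical is added at plating and left three days. Viability comes from alamar blue fluorescence, multiplexed with LDH and BrdU readouts in the same well.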

A short description of assay [4]: CCTE_Mundy_HCI_Cortical_Synap_Neur_Matur_NeuriteSpotCountPerNeuriteLength: CCTE's Synaptogenesis and Neurite Maturation Assay in rat cortical cells for Neurite Spot Count per Neurite Length, Mundy Lab (AID 2284210). The procedure, abridged: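 Rat primary cortical cultures, glia arrested with AraC at DIV 5, were dosed with media change at DIV 7 and fixed at DIV 12. Synaptophysin puncta per MAP2-labelled neurite length were quantified by high-content imaging versus DMSO.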

Assay [5] can be described thus: CCTE_Mundy_HCI_Cortical_Synap_Neur_Matur_BPCount: CCTE's Synaptogenesis and Neurite Maturation Assay in rat cortical cells for Branch Point Count, Mundy Lab (AID 2284211). In a few lines:
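Branch point number is quantified by automated imaging of fluorescently labelled neurites and synapses in rat primary cortical neurons exposed from DIV 7 to DIV 12. Activity is analysed relative to DMSO negative control.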

The nature of assay [6]: CCTE_Mundy_HCI_Cortical_NOG_NeuriteCount: CCTE's Neurite Outgrowth Assay in rat cortical cells for Neurite Count, Mundy Lab (AID 2284212).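 Also: cells fixed about two days after chemical exposure began.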 The procedure, abridged: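 Neurite number per cell from high-content imaging of betaIII-tubulin immunostaining, with Hoechst nuclear counterstain.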
The nature of assay [7]: CCTE_Mundy_HCI_Cortical_NOG_NeuriteLength: CCTE's Neurite Outgrowth Assay in rat cortical cells for Neurite Length, Mundy Lab (AID 2284213).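 As to AC50: neurites imaged about 48 to 50 h after chemical exposure began.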 The procedure, abridged: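 Neurite length was read by high-content imaging of βIII-tubulin-labelled neurites in rat primary cortical cultures. Activity was fitted relative to DMSO.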
The nature of assay [8]: CCTE_Mundy_HCI_Cortical_Synap_Neur_Matur_NeuriteLength: CCTE's Synaptogenesis and Neurite Maturation Assay in rat cortical cells for Neurite Length, Mundy Lab (AID 2284214). The procedure, abridged:
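Neurite length in rat primary cortical cultures is imaged after MAP2, synaptophysin and Hoechst staining. Dosing starts DIV 7, ending DIV 12; DMSO serves as negative control and baseline.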

Assay [9] can be described thus: CCTE_Mundy_HCI_Cortical_Synap_Neur_Matur_NeuriteSpotCountPerNeuron: CCTE's Synaptogenesis and Neurite Maturation Assay in rat cortical cells for Neurite Spot Count per Neuron Count, Mundy Lab (AID 2284215). In a few lines:
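Rat cortical primary cultures; AraC DIV 5 to arrest glia; dosing + media change DIV 7; fixed DIV 12. Anti-MAP2/anti-synaptophysin, Hoechst nuclei; HCI puncta count per neuron, positive fitting direction vs DMSO.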

Assay [10] is described as follows: CCTE_Mundy_HCI_Cortical_Synap_Neur_Matur_SynapseCount: CCTE's Synaptogenesis and Neurite Maturation Assay in rat cortical cells for Synapse Count, Mundy Lab (AID 2284218). In a few lines:
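Synapse count per neuron is measured in rat cortical neurons exposed to chemicals between DIV 7 and DIV 12, with glial growth arrested by AraC at DIV 5. Synaptophysin and MAP2 staining is imaged automatically; activity is fitted relative to DMSO.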

Assay [11] is described as follows: CCTE_Mundy_HCI_Cortical_Synap_Neur_Matur_CellBodySpotCount: CCTE's Synaptogenesis and Neurite Maturation Assay in rat cortical cells for Cell Body Spot Count, Mundy Lab (AID 2284223). In a few lines:
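Rat cortical neurons; AraC @ DIV 5; dose + media change DIV 7; fix DIV 12; anti-MAP2/anti-synaptophysin IF, Hoechst; HCI count of soma synaptophysin puncta/neuron; DMSO = negative control.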

Assay [12] in a line: CCTE_Mundy_HCI_hNP1_Pro_ResponderAvgInten: CCTE's Proliferation Assay in human neuroprogenitor cells, Mundy Lab (AID 2284224; active = hit-call score of the fitted dose curve at least 0.9, where 1 is the maximum;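 also: human neural progenitor cells hNP1 derived from WA09 embryonic stem cells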). The procedure, abridged: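 Human neuroprogenitors (hNP1, WA09 lineage) receive test chemical after 40 to 44 hours of attachment. A four-hour BrdU pulse begins twenty hours later, followed by fixation and high content imaging; signal is referenced to DMSO controls.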

The nature of assay [13]: UKN4_HCS_LUHMES_neurite_outgrowth: University of Konstanz (UKN) Leist Lab Neurite Outgrowth Assay in human LUHMES cells (UKN4) (AID 2284206). The note with it: actives raise or lower the signal. The procedure, abridged:
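2-day-differentiated LUHMES, 24 h cpd exposure, live calcein-AM + H-33342 stain, HCS fluorescence imaging of neurite area; DMSO = baseline, bidirectional fit.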

Assay [14] is described as follows: CCTE_Mundy_HCI_hN2_NOG_NeuriteCount: CCTE's Neurite Outgrowth Assay in human hN2 cells for Neurite Count, Mundy Lab (AID 2284219; active = hit-call score of the fitted dose curve at least 0.9, where 1 is the maximum). The procedure, abridged:
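In this morphology assay, hNP1-derived neurons received test chemical 2 h post-plating and were fixed two days later in warm paraformaldehyde/sucrose containing Hoechst 33342. Neurites, labelled by rabbit anti-βIII-tubulin (1:800) and Alexa Fluor-488 (1:500), were counted automatically.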

Assay [15] can be described thus: CCTE_Mundy_HCI_hN2_NOG_NeuriteLength: CCTE's Neurite Outgrowth Assay in human hN2 cells for Neurite Length, Mundy Lab (AID 2284220; active = hit-call score of the fitted dose curve at least 0.9, where 1 is the maximum). In a few lines: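 Using βIII-tubulin immunofluorescence and Hoechst nuclear counterstain, this component quantifies neurite length in hNP1-derived neurons.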
Assay [16] is described as follows: CCTE_Mundy_HCI_hN2_NOG_NeuronCount: CCTE's Neurite Outgrowth Assay in human hN2 cells for Neuron Count, Mundy Lab (AID 2284221; active = hit-call score of the fitted dose curve at least 0.9, where 1 is the maximum). In a few lines: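 Read-out is the number of betaIII-tubulin-positive neurons imaged by automated high-content analysis, with DMSO as negative control.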

On to `CN1COCN(Cc2cnc(Cl)s2)C1=N[N+](=O)[O-]`, for which the molecule was classed as inactive in [1], in assay [2], in assay [3], in assay [4], in [5] and in [6]. Besides, the outcome in [7], in assay [8], in [9], in assay [10], in assay [11] and in [12] was inactive.

Usually AC50 stands for the concentration at which the activity in the assay is half-maximal. As for `CCOP(=S)(OCC)OC(Cl)C(Cl)(Cl)Cl` (stereo unspecified), the AC50 was 1.35 µM (active) in [1]; 16.5 µM (active) in [4]; 70.5 µM (active) and 13.3 µM (active) in assay [5]; 75.7 µM (active) and 31.8 µM (active) in assay [6]; 66.9 µM (active) and 32.2 µM (active) in assay [7]; 85.1 µM (active) and 12.1 µM (active) in assay [8]. In addition, the AC50 in assay [9] was 83.9 µM (active) and 16.2 µM (active); in assay [10], 85.8 µM (active) and 15.9 µM (active); in assay [11], 16.7 µM (active); in assay [12], 50 µM (active) and 75.1 µM (active). The molecule was called inactive in assay [2], in assay [3], in assay [4] and in assay [11].

`CON=C(C(=O)OC)c1ccccc1CON=C(C)c1cccc(C(F)(F)F)c1`: the call in assay [1] was inactive. Moreover, the AC50 in assay [2] was 9.57 µM (active); in assay [3] it was 32.8 µM (active); in [4] it was 0.489 µM (active); in [5], 446 nM (active); in assay [6], 1.2 µM (active); in [7] it was 1.14 µM (active). The AC50 in [8] was 954 nM (active); in assay [9], 320 nM (active); in assay [10] it was 664 nM (active); in [11] it was 3.43 µM (active); in [12], 79.9 µM (active).

Consider `CC(C)N(C(=O)SCC(Cl)=C(Cl)Cl)C(C)C`, for which the AC50 in assay [13] is 15.9 µM (active); in [4] it was 25 µM (active); in [8] it was 15000 nM (active); in assay [9], 23600 nM (active); in assay [10], 23700 nM (active); in [11], 24.1 µM (active). For the same molecule, the outcome in [1], in [2], in assay [3], in assay [5], in assay [6] and in [7] was inactive.

For `CCOC(=O)CC(SP(=O)(OC)OC)C(=O)OCC` (stereo unspecified), the outcome in assay [13], in assay [1], in assay [2], in [4], in assay [5] and in assay [6] was inactive. Besides, the result in [7], in assay [8], in assay [9], in assay [10], in assay [14] and in assay [15] was inactive. For the same molecule, the molecule was classed as inactive in assay [11]. In assay [3], the AC50 is 1.06 µM (active).

As for `S=C1NCCN1`, the molecule was classed as inactive in [1], in assay [2], in [3], in assay [4], in assay [5] and in assay [6]. In addition, the molecule was classed as inactive in assay [7], in [8], in assay [9], in assay [10], in [11] and in [12].

As for `CCCSP(=O)(OCC)SCCC`, the molecule was classed as inactive in assay [1], in [2], in [3], in [4], in assay [5] and in [6]. The molecule was called inactive in assay [7], in [8], in [9], in [10], in assay [14] and in assay [15]. For the same molecule, the molecule was called inactive in assay [16], in assay [11] and in [12].
